Compound activity deposited in PubChem BioAssay by National Center for Advancing Translational Sciences (NCATS).
HT1080-NT tox: kills 2HG-producing HT-1080-NT fibrosarcoma cells; HT-1080-NT fibrosarcoma viability, CellTiter-Glo ATP luminescence, 48 h; Potency, µM (titrated, usually from 46.1 µM), for the others: at the top dose activity, negative = less viability, actives largely listed as cytotoxic; 360,000 tested, 1.6% active; AID 686970;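 also: NT is the 2HG producing partner of a matched IDH1 knockdown line; potency is read from the fitted curve at half-maximal effect; 0% = DMSO-treated cells and -100% = media-only wells without cells; nearly all actives have a fitted effect of over 55% in size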
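Compounds were tested in concentration-response format on HT-1080-NT cells for 48 hours at 37 degrees C. Cell viability came from CellTiter-Glo luminescence; curves were classified by r2, response magnitude and activity.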
HT1080 IDH1KD tx: toxicity to HT-1080 IDH1 knockdown cells (counter line); Potency, µM (titrated, usually from 46.1 µM), without a hit: at the top dose activity, negative = toxicity, actives largely listed as cytotoxic; 360,000 tested, 2% active; HT-1080 IDH1 knockdown viability, ATP luminescence, 48 h;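 also: potency is read from the fitted curve at half-maximal effect; 0% = DMSO wells and -100% = cell-free medium wells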
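Viability of IDH1-knockdown HT-1080 fibrosarcoma cells was assessed by CellTiter-Glo after 48 h at 37 °C with titrated compound; concentration-effect curves were classified by fit quality and response size.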
TDP1 cell noCPT: qHTS for Inhibitors of human tyrosyl-DNA phosphodiesterase 1 (TDP1): qHTS in cells in absence of CPT; DT40 Tdp1-/- hTDP1 cells, no CPT, ATP luminescence, 48 h; Potency, µM (doses to about 46.2 µM), without a hit: at the highest dose activity change, negative = growth inhibition, most hits filed as inhibitors; 420,000 tested, 15% active; AID 686978, 2013; also: potency is read from the fitted curve at half-maximal effect; nearly all actives have a fitted effect of over 55% in size
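Chicken DT40 Tdp1-/- cells stably complemented with human TDP1 were seeded at 400 cells/well with DMSO in place of 20 nM camptothecin. After compound pinning, cells grew at least 48 hr at 37 °C; viability read by CellTiter-Glo luminescence.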
DT40 TDP1 CPT: growth inhibition of DT40 Tdp1-/-;hTDP1 cells with camptothecin (screen for TDP1 inhibitors); chicken DT40 Tdp1-/-;hTDP1 cells + 20 nM CPT, ATP luminescence, 48 h; Potency, µM (doses to about 46.2 µM), without a hit: top-dose activity change, negative = growth inhibition, actives largely listed as inhibitors; 420,000 tested, 12% active; also: potency is read from the fitted curve at half-maximal effect; nearly all actives have a fitted effect of over 55% in size
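Chicken DT40 Tdp1-/- cells stably complemented with human TDP1 were seeded at 400 cells/well in medium containing 20 nM camptothecin, exposed to pin-transferred compounds, and grown at 37 °C for at least 48 hr. Viability was read as ATP luminescence.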
IL-1B inflam inh: blocks inflammasome-driven IL-1 beta release. THP-1 LPS/ATP IL-1B secretion, AlphaLISA, 16 h; hits give low values. activity change, % at 57.5 µM. 360,000 tested, 4.7% active. AID 743279; in the data active = activity change below about -50%; inconclusive = mostly about -30% to -49%
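THP-1 cells pretreated 1 hr with compounds (up to 57.5 uM final), then stimulated with LPS (250 ng/mL final) plus ATP (1.25 mM final); secreted IL-1B measured by AlphaLISA after 16 hr, decreased signal indicating inhibition.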
The depositor's hits bear a star; ? = inconclusive; / = not tested or not shown. Only some compounds are listed: those with a hit (about 19% of all), similar ones and a draw of the others. Unless noted, calls follow the shape of the dose curve; as a rule, active = well fitted curve in the direction sought with a large enough effect; inconclusive = small, poorly fitted or top-dose-only effect, or another doubt; inactive = no such curve, though single readings can be large; an effect the other way counts as inactive or inconclusive. Unless noted, % is scaled to controls: 0 for no effect and ±100 for the full control effect.

SMILES	HT1080-NT tox	HT1080 IDH1KD tx	TDP1 cell noCPT	DT40 TDP1 CPT	IL-1B inflam inh
Cc1ccc(-c2ccnc(-n3ncc(C(=O)N(C)CC4CCCN(C)C4)c3C)n2)o1 (stereo not given)	/	/	-4.6%	29.3%	/
OC(c1cccc(OCc2ccccc2)c1)c1nnc(-c2ccccc2)o1 (stereo not given)	-19.9%	?	18.4µM*	18.4µM*	?
CNc1ncnc2c1ncn2[C@H]1CN(Cc2cccc3ccccc23)C[C@@H](CO)O1	28.6%	8.9%	?	23.1µM*	20.4
CCC(CC)CC1CN2CCc3cc(OC)c(OC)cc3C2CC1(O)CC (stereo not given)	-13.8%	-13.3%	8.2µM*	8.2µM*	-7.0
CCC(=O)N1CCN(c2ccc(NC(=O)c3ccc([N+](=O)[O-])o3)cc2Cl)CC1	11.6µM*	7.31µM*	5.17µM*	0.82µM*	-107.0*
CCOC(=O)c1[nH]c(C)c(C(=O)OCC)c1C	7.1%	9.9%	0.4%	0.6%	-24.2
CCCCSc1nnc([C@H](CC(C)C)NC(=O)OC(C)(C)C)o1	3.4%	0.4%	?	18.4µM*	36.8
CCC/C(C#Cc1ccsc1)=C1/c2ccccc2C(=O)N1c1ccccc1	-29.9%	?	?	?	-89.3*
CCC(C(=O)N1CCN(c2ccc(OC)cc2)CC1)n1nc(C)n2c(cc3occc32)c1=O (stereo not given)	/	/	18.4µM*	18.4µM*	/
O=C(N/N=C/c1ccc2c(c1)OCO2)c1cc(-c2ccccc2)nc2ccccc12	-24.6%	-24.8%	10.3µM*	20.6µM*	0.8
Cc1c(Cl)cccc1-c1ccc(CNc2ccc3[nH]c(=O)[nH]c3c2)o1	/	/	?	3.26µM*	/
O=C(c1ccco1)N(Cc1cccnc1)C(c1ccccc1)c1nc2ccccc2[nH]1 (stereo not given)	-1.7%	0.5%	-55.2%	?	5.3
Cc1ccc2nc(SCC(=O)Nc3cccnc3Cl)[nH]c2c1	4.1%	1.4%	3.7%	10.8%	-7.8
CC(=O)NC(C)(c1ccccc1)c1nc(-c2ccncc2)cs1 (stereo not given)	18.7%	5.0%	-20.0%	-8.4%	2.9
CCCCNc1nc(=S)n(-c2ccccc2)c(C)c1C(C)=O	?	16.4µM*	23.1µM*	16.4µM*	-91.0*
CN(C)c1nc(NCc2ccccc2)nc(N/N=C/c2ccc3c(c2)OCO3)n1	-16.9%	-25.4%	16.4µM*	?	-14.0
O=C(/C=C/c1ccc(F)cc1)Nc1cccc(S(=O)(=O)N2CCOCC2)c1	-14.9%	-26.9%	?	?	-58.5*
COc1cccc2c1CCC1CC(=O)CC[C@@]21C (stereo not given in full)	/	/	?	-18.5%	/
Cc1ccc(C(c2sc3nc(-c4ccco4)nn3c2O)N2CCN(Cc3ccccc3)CC2)cc1 (stereo not given)	/	/	-29.0%	-2.0%	/
Nc1c(Cl)ncnc1N/N=C/c1cccnc1	-1.9%	-0.3%	2.0%	4.7%	/
CCc1nc2c(OCc3ccc(OC)cc3)cccn2c1N(C)C(=O)C(C)C	-0.4%	-0.3%	?	?	6.9
Cn1cccc1C(=O)C(=O)Nc1ccc(F)c(F)c1	10.1%	11.9%	-0.9%	-3.2%	0.4
CN1CCN(NC(=O)c2cc(-c3cccc(Cl)c3)nc3ccccc23)CC1	16.4µM*	?	10.3µM*	11.6µM*	?
CC(C)(C)C(=O)NC(=S)NNC(=O)C(c1ccccc1)c1ccccc1	18.4µM*	11.6µM*	3.66µM*	4.61µM*	153.0
COc1cc(/C=C/C(=O)N2CCCC2)cc(OC)c1OC	10.5%	8.3%	3.2%	9.2%	0.0
SMILES	HT1080-NT tox	HT1080 IDH1KD tx	TDP1 cell noCPT	DT40 TDP1 CPT	IL-1B inflam inh
Cc1ccc(C(=O)Nc2ccc3c(c2)nc(CCNC(=O)c2ccco2)n3C)cc1	3.1%	1.1%	-12.1%	2.6%	19.8
Cc1cccc(NC(=O)CSc2nnc(CNC(=O)c3ccc(S(=O)(=O)N(C)C)cc3)n2-c2cccc(C)c2)c1	-0.6%	-4.3%	?	16.4µM*	-4.4
Cc1ccc(NC(=O)c2cc(S(=O)(=O)N3CCCCC3)ccc2N2CCOCC2)c(C)c1	-1.5%	5.8%	?	?	-19.3
O=C(CSc1nnc(Cc2csc(Nc3cccc(Cl)c3)n2)o1)N1CCc2ccccc21	-12.2%	-7.7%	20.6µM*	18.4µM*	?
CN(Cc1nc2ccccc2c(=O)[nH]1)C(=O)COc1ccccc1Cc1ccccc1	-25.4%	?	?	?	17.0
CCCN(C(=O)CSc1n[nH]c(-c2ccc(OC)cc2)n1)c1c(N)n(Cc2ccccc2)c(=O)[nH]c1=O	-1.1%	16.8%	-22.5%	-23.6%	32.0
CCN(CC)C(=O)Cn1c(=O)n(CCCCCC(=O)NCc2ccc(C)cc2)c(=O)c2sccc21	/	/	-25.4%	2.2%	/
Cc1cccc(N2C(=O)N(Cc3ccc(C(C)(C)C)cc3)c3ccccc3S2(=O)=O)c1	/	/	20.6µM*	?	/
CCN(CC)S(=O)(=O)c1ccc(OC)c(NS(=O)(=O)c2cccc(C(=O)O)c2)c1	?	11.6%	0.9%	-8.5%	0.0
CN(C)S(=O)(=O)c1ccc(S(=O)(=O)N2CCCC(C(=O)NC3CC3)C2)cc1 (stereo not given)	6.6%	21.9%	?	-28.6%	43.7
CCOC(=O)Cc1csc(NC(=O)/C=C/c2ccc(OC)cc2)n1	-23.0%	-25.8%	20.6µM*	10.3µM*	-5.1
CC(C)(C)NC[C@@H](O)COc1cccc2c1CCCC2=O	1.6%	-8.4%	0.4%	-4.8%	-5.4
COc1cc(C(=O)N(Cc2ccccc2)c2cccc(C)c2)ccc1OCC(=O)N1CCOCC1	0.2%	-3.2%	16.4µM*	?	-16.7
CC(C)C[C@@H](CN1CCC[C@H]1CN1C(=O)C(=O)NC[C@@H]1Cc1ccccc1)N1C[C@H](Cc2ccccc2)N(CC2CCCCCC2)C(=O)C1=O	-9.6%	?	?	18.4µM*	-79.8*
ClCCn1c(CCl)nc2ccc(Cl)cc21	-12.9%	-0.5%	16.4µM*	?	19.7
COc1cccc(NC(=O)CSc2nc3ccccc3cc2Cc2ccccc2)c1	8.6%	3.9%	?	?	-15.3
CC(NNC(=S)N1CCCCCC1)c1ccc2ccccc2n1 (stereo not given)	23.1µM*	?	0.0082µM*	0.0082µM*	84.7
CCN(CCO)c1nc(NCc2ccccc2)c2cnn(C)c2n1	6.9%	0.6%	?	?	2.4
O=C(NNC(=O)c1n[nH]c2ccccc12)c1ccccc1	0.0%	-1.6%	-7.7%	-1.6%	12.9
CCc1nc2nc(C)cc(Nc3ccc(OC)cc3OC)n2n1	/	/	-20.7%	-11.2%	/
CCc1cccc(NC(=O)C2CCCN(S(=O)(=O)c3cnc[nH]3)C2)c1 (stereo not given)	-3.3%	-0.7%	11.3%	-6.2%	22.7
